An excerpt weighted towards active compounds, which were near 3.6% of everything screened.
Bead autofluor: counter-screen for toxin protease inhibitors: compound fluorescence; 360,000 tested, 3.1% active; fluorescence intensity (no concentration beside the values); compound autofluorescence counterscreen, microsphere flow cytometry; hits give high values; in the data active = fluorescence intensity above about 16000; inconclusive = no clear call, values can overlap the other calls
BoNT A protease: inhibitors of Botulinum neurotoxin A light chain protease; inhibition, % at 10 µM; multiplex microsphere protease substrate cleavage, flow cytometry; 360,000 tested, 0.17% active; AID 588499; note: plate controls were buffer without enzyme for full effect and enzyme alone for no effect
3CLpro inhibitor: SARS-CoV 3CLpro protease inhibition. P0C6X7. inhibition, % at 6 µM. 290,000 tested, 0.14% active. recombinant SARS-CoV 3CLpro, quenched FRET peptide cleavage; in the data active = inhibition above about 12%
BJeLR viability: BJeLR cell viability loss | BJeLR (HRASV12) viability, CellTiter-Glo ATP luminescence, 48 h | inhibition, % (no concentration beside the values) | 300,000 tested, 0.17% active; in the data active = inhibition above about 50%; inconclusive = no clear call, values can overlap the other calls
BoNT-F LC inh: blocks Botulinum neurotoxin F light chain protease. 360,000 tested, 0.22% active. Multiplex microsphere protease cleavage assay, flow cytometry. inhibition, % at 10 µM. AID 588497; in the data active = inhibition above about 35%, passing the limit was not always enough; inconclusive = no clear call, values can overlap the other calls; note: plate controls were buffer without enzyme for full effect and enzyme alone for no effect
Anthrax LF prot: inhibitors of Bacillus anthracis lethal factor protease; P15917; multiplex microsphere protease cleavage assay, LF; inhibition, % at 10 µM; 360,000 tested, 0.12% active; AID 588501; note: plate controls were buffer without enzyme for full effect and enzyme alone for no effect
The depositor's hits bear a star; u = inconclusive; x = not tested or not shown. Cut-off read from the data, not from the text of the source, unless noted: active = inhibition above about 30%; inconclusive = no clear call, values can overlap the other calls; inactive = below that.

SMILES	Bead autofluor	BoNT A protease	3CLpro inhibitor	BJeLR viability	BoNT-F LC inh	Anthrax LF prot
O=C(Nn1c(C2CC2)nc2ccccc2c1=O)c1ccco1	20747*	5.4	-3.6	4.8	10.5	-6.3
COC(=O)c1ccccc1NS(=O)(=O)c1ccc(NC(C)=O)cc1	4670	-0.9	-1.1	-6.0	-2.5	-1.9
O=C(COC(=O)CCC(=O)c1cccs1)Nc1ccccc1C(F)(F)F	4198	4.5	x	x	14.2	-0.3
C=CCOc1ccc(CC2C(=O)N(C)C(=O)N(C)C2=O)cc1	8987	0.2	0.9	-0.3	-0.1	5.1
COc1ccc(OC)c(S(=O)(=O)N2CCN(c3ccccc3)CC2)c1	3081	2.7	-1.2	2.3	u	-9.6
Clc1ccccc1-c1nnc2sc(-c3ccco3)nn12	23775*	-2.0	0.2	-4.7	-2.5	0.7
Cc1ccc(NC(=O)COC(=O)Cn2c(C)csc2=O)cc1C	17233*	-2.8	1.2	-3.1	-9.3	-5.8
FC(F)(F)c1cccc(NC(=S)NCc2ccccn2)c1	2389	-1.2	-4.9	7.3	-2.5	-3.2
O=c1[nH]c(SCc2ccccc2Cl)nc2c1CCCC2	20115*	-1.3	-3.0	0.9	-2.6	1.0
CCN1C(=O)CSc2ccc(C(=O)NC3CCCCC3)cc21	20222*	-0.3	-1.6	-7.3	-0.9	-1.5
NC(=O)c1cccn1Cc1ccccc1Cl	22851*	-0.1	3.6	3.3	2.2	3.3
O=C(NCCCNC(=O)c1ccccn1)c1ccccn1	4105	-0.1	-2.9	4.7	6.6	-3.7
O=C1C2(CCCC13COC(c1ccc(O)cc1)OC3)COC(c1ccc(O)cc1)OC2 (stereo not given)	x	x	8.4	-4.6	x	x
CN1CCN(C(=O)c2cccc(-c3ccc4nccn4c3)c2)CC1	3810	-0.5	x	x	-5.1	-6.5
Cc1ccc(Cn2c(-n3nc(C)cc3C)nc3c2c(=O)[nH]c(=O)n3C)cc1	22348*	2.6	4.7	-13.1	3.2	-5.3
Cc1noc(C)c1C(=O)Nc1sc2c(c1C(N)=O)CCCCC2	22480*	-0.5	2.8	6.8	-2.5	-1.8
O/N=C/c1ccc(-c2cc(Cl)ccc2Cl)o1	2532	-0.2	-2.3	-3.2	0.8	1.8
O=C(NC1CCCC1)C(c1ccc(F)cc1)N(Cc1ccccc1Cl)C(=O)CCl (stereo not given)	7351	0.7	6.6	10.2	4.1	-0.7
CCOC(=O)Cn1c(=O)oc2cc(S(=O)(=O)N(CCN(C)C)Cc3ccccc3)ccc21	23509*	-1.6	4.8	11.7	-3.8	-4.8
CCOC(=O)Cn1c(=O)oc2cc(S(=O)(=O)NCCc3ccc(OCC)c(OCC)c3)ccc21	22861*	u	-3.6	-7.5	0.9	0.7
CCCOc1ccc(C(=O)N2CCCC2)cc1OC	19871*	u	-5.1	10.6	-0.8	1.4
CNC(=O)CSc1nnnn1-c1cc(C)ccc1C	4333	-0.7	-5.1	-1.2	-16.1	5.1
CC(C)NC(=O)c1ccc2c(c1)N(CC(=O)NC1CCCCC1)C(=O)C(C)(C)O2	5955	-0.3	3.5	-8.6	-4.1	-0.9
CN(C(=O)c1cccc(NC(=O)Cc2ccc(NC(=O)C3CCN(C(=O)c4ccccc4)CC3)cc2)c1)C1CCCCC1	2798	0.2	x	x	-0.1	-1.1
Cc1ccccc1NC(=S)N(CCN(C)C)C(C)c1ccccn1 (stereo not given)	19817*	5.6	-2.1	23.3	7.2	-12.1
SMILES	Bead autofluor	BoNT A protease	3CLpro inhibitor	BJeLR viability	BoNT-F LC inh	Anthrax LF prot
CCN1/C(=C/c2ccc3ccccc3[n+]2CC)C=Cc2ccccc21	4755	2.3	-3.7	62.5*	-8.6	-1.7
N#Cc1ccc(C2=NC(C(F)(F)F)(C(F)(F)F)c3c(n(Cc4ccco4)c(=O)[nH]c3=O)N2)cc1	23851*	-0.8	0.1	5.8	-1.3	-1.5
N#CCSc1ccsc1C(=O)Nc1ccc(F)cc1	16375*	-0.3	-5.3	13.9	-4.8	-2.1
Cc1cc(C)cc(NC(=O)CN2CCN(c3ncccn3)CC2)c1	22652*	2.4	1.0	-2.7	5.1	-0.1
COc1ccc(N=Nc2ccc(O)c3ncccc23)cc1	2756	-2.0	1.9	26.1	-33.0	-9.1
COc1cccc(C2C(C(=O)Nc3ccc(C)cc3C)=C(C)Nc3ncnn32)c1OC (stereo not given)	19983*	1.3	-4.9	-0.3	1.6	-2.1
CCN(CC)CC(=O)c1ccc(-c2ccccc2)cc1	9589	0.5	3.2	2.2	2.5	-0.6
Nc1nc(-c2nonc2N)no1	4651	-0.9	-1.7	12.7	-1.7	-3.7
Cc1cccc(Cc2nnc(CCC(=O)N(C)C3CCOC3)o2)c1 (stereo not given)	4122	-0.1	-1.8	1.6	2.7	-3.6
Cc1cccc(C(=O)N/N=C/c2ccncc2)c1	16845*	-1.5	0.4	3.8	-3.4	-2.0
COc1ccc(-c2oc3c(c2C#CCCCCO)C(OCCO)CC3)cc1 (stereo not given)	5322	0.1	x	x	-6.0	-1.6
CCn1c(SCC(=O)N/N=C/C=C\c2ccco2)nc2ccccc21	2474	-0.5	4.0	-2.2	-2.0	-1.0
COc1ccc(-c2noc(CSc3nnc(Cc4ccccc4)n3-c3ccc(Cl)cc3)n2)cc1	24663*	-3.0	5.1	-4.7	-7.2	-2.9
Cc1cccc(NC(=O)c2ccc(Cn3cc(C(F)(F)F)ccc3=O)cc2)c1	16900*	-1.0	4.9	-3.8	-0.3	-1.7
CSCCC(NS(=O)(=O)c1ccccc1)C(=O)Nc1nccs1 (stereo not given)	u	-4.1	x	x	u	u
COc1ccc(C)cc1S(=O)(=O)N1CCCCCC1	4267	0.4	-0.1	-17.0	-1.6	-1.9
CC(C)(C)c1ccc(NC(=O)COC(=O)C2CCCC2)cc1	3899	0.2	x	x	0.3	-1.5
O=C(Nc1cccc(C(F)(F)F)c1)C1Cc2c(-c3ccccc3Oc3ccccc3)ccnc2O1 (stereo not given)	2818	-0.1	x	x	2.8	3.0
CCOC(=O)COc1ccc(S(=O)(=O)N2CCN(c3ccccc3)CC2)cc1	1986	-0.7	-0.6	2.0	-1.2	-1.6
CC(=O)Nc1ccc(/C=N/Nc2nncc3ccccc23)cc1	3024	5.0	-0.3	-2.4	47.5*	0.3
CCCCC(=O)Nc1cccc(NC(=O)c2ccccc2Br)c1	20490*	0.3	-1.3	5.3	1.2	-1.5
CCOc1ccc(OCC)c(S(=O)(=O)n2ccnc2C)c1	2706	4.5	0.6	-12.8	32.8	4.9
O=C(Nc1ccc(-c2nc3cc(NC(=O)c4cccs4)ccc3o2)cc1)c1cccs1	22139*	-5.9	6.9	4.7	-4.4	-1.1
CN(/C(=N\S(=O)(=O)c1ccccc1)c1ccccc1)c1ccc(O)cc1	2153	0.3	-0.7	-2.4	-1.1	0.3
CC1=CC(C)(C)N2C(=O)C3(C(C#N)=C(N)OC4=C3C(=O)CCC4)c3c(C)c(C)cc1c32 (stereo not given)	17514*	-3.7	-4.2	-2.3	-5.8	-2.1
CCOc1ccc(Nc2oc(-c3cccc(Cl)c3)nc2C#N)cc1	23170*	u	2.9	5.5	1.8	-3.8
